Bioassay records from PubChem BioAssay.
TDP1 inh = qHTS Assay for Inhibitors of Tyrosyl-DNA Phosphodiesterase (TDP1) | Tyrosyl-DNA phosphodiesterase 1 (Homo sapiens), Q9NUW8 | recombinant TDP1, AlphaScreen DNA substrate cleavage | Potency, µM (series often up to 130 µM), without a hit: at the top dose activity change, negative = inhibition, most hits filed as inhibitors | hit rate 0.28% among 350,000; note: nearly all actives have a fitted effect of over 40% in size
Target sequence (Q9NUW8 whole entry, looked up): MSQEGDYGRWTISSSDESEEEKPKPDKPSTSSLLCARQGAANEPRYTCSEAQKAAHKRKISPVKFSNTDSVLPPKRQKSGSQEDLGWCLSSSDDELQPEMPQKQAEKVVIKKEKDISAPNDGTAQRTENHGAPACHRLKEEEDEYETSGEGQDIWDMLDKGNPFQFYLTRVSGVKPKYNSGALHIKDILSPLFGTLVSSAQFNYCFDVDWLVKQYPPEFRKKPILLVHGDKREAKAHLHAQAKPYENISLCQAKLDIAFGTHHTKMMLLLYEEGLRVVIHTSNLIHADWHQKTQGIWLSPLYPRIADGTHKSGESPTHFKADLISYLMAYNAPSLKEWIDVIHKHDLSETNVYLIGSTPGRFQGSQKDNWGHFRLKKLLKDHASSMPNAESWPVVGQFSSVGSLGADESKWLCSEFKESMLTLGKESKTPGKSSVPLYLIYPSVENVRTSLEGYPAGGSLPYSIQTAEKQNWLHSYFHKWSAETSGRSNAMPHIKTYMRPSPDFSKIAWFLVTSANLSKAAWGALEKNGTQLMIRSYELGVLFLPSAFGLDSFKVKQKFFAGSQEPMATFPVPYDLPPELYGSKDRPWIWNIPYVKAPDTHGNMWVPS
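Steps: enzyme plus compound, 15 min RT; add biotin/phosphotyrosine-FITC oligonucleotide (15 nM final), react 5 min; add donor/acceptor beads (10 ug/ml final), 10 min; read AlphaScreen. Tdp1 at 1 nM final.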
TDP1 cell CPT = qHTS for Inhibitors of human tyrosyl-DNA phosphodiesterase 1 (TDP1): qHTS in cells in presence of CPT; chicken DT40 Tdp1-/-;hTDP1 cells + 20 nM CPT, ATP luminescence, 48 h; hit rate 12% among 420,000; Potency, µM (highest dose often 46.2 µM), without a hit: top-dose activity change, negative = growth inhibition, usual class: inhibitors; note: nearly all actives have a fitted effect of over 55% in size
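Chicken DT40 Tdp1-/- cells stably complemented with human TDP1 were seeded at 400 cells/well in medium containing 20 nM camptothecin, exposed to pin-transferred compounds, and grown at 37 °C for at least 48 hr. Viability was read as ATP luminescence.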
RORg inh = qHTS for inhibitors of ROR gamma transcriptional activity | Nuclear receptor ROR-gamma (Mus musculus), P51450 | Drosophila S2 Gal4-RORgamma UAS-luciferase reporter, 20 h | Potency, µM (highest dose often 53.6 µM), inactives show at the highest dose activity change, negative = inhibition, hits mostly inhibitors | hit rate 5.4% among 310,000; note: nearly all actives have a fitted effect of over 60% in size
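Stably transfected Drosophila Schneider cells are the test system, with ROR gamma fused to Gal4 and luciferase under UAS control; luminescence is read after 20 hr of 700 uM copper sulfate induction at ambient temperature.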
DT40 TDP1 no CPT = qHTS for Inhibitors of human tyrosyl-DNA phosphodiesterase 1 (TDP1): qHTS in cells in absence of CPT | AID 686978, 2013 | hit rate 15% among 420,000 | Potency, µM (titrated, usually from 46.2 µM), inactives show top-dose activity change, negative = growth inhibition, most hits filed as inhibitors | DT40 Tdp1-/- hTDP1 cells, no CPT, ATP luminescence, 48 h; note: nearly all actives have a fitted effect of over 55% in size
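Growth kinetics read by CellTiter-Glo luminescence after ≥48 hr at 37 °C. Cells: DT40 Tdp1-/- stably carrying human TDP1, 400 per well, compound exposure in the absence of CPT (DMSO vehicle).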
VP16 counter = VP16 counterscreen qHTS for inhibitors of ROR gamma transcriptional activity; Drosophila S2 Gal4-VP16 UAS-luciferase, luminescence, 20 h; Potency, µM (highest dose often 53.6 µM), without a hit: top-dose activity, negative = inhibition, hits mostly inhibitors; hit rate 3.5% among 310,000; AID 2546, 2010;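 note: Gal4-VP16 expression switched on by copper sulfate through the metallothionein promoter; nearly all actives have a fitted effect of over 50% in size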
An asterisk follows results filed as active; ? = inconclusive; . = no result given; [ ] = dose if it differs, or a comment. Sampled rows, rich in hits. Any-hit rate of the full collection: about 19%. Calls come from the whole dose curve; as a rule, active = well fitted curve in the direction sought with a large enough effect; inconclusive = small, poorly fitted or top-dose-only effect, or another doubt; inactive = no such curve, though single readings can be large; an effect the other way counts as inactive or inconclusive. % is set by controls: 0 for no effect and ±100 for the full control effect; potency is the fitted concentration of half-maximal effect.

SMILES	TDP1 inh	TDP1 cell CPT	RORg inh	DT40 TDP1 no CPT	VP16 counter
COc1ccc(OC)c(NS(=O)(=O)c2ccc(N3CCCC3=O)cc2)c1	2%	0.52µM*	1%	0.37µM*	-4%
Cc1cccc(C)c1NC(=O)COC(=O)COc1ccc2c(C)cc(=O)oc2c1	3%	?	-16%	-17%	-17%
O=C1C(=O)N(Cc2ccc(Cl)c(Cl)c2)c2ccccc21	.	2.7µM*	?	1.9µM*	?
OC(CNC1CCCc2ccccc21)COc1ccc2ccccc2c1 (centres undefined)	6%	?	-1%	21µM*	2%
CCC1(CC)Cc2ccccc2-c2nc(CN(C)C)[nH]c(=O)c21	.	?	6.3µM*	16µM*	7.1µM*
CC1CCN(c2ccc(/C=C(\C#N)c3nn(-c4ccccc4)c(N)c3C#N)cc2[N+](=O)[O-])CC1	5%	18µM*	22%	8.2µM*	-23%
CCc1ccc(N2CC(C(=O)Nc3ccc4c(c3)OCO4)CC2=O)cc1 (centres undefined)	-1%	-9%	.	-2%	.
O=C(O)c1ccc(CSc2nnc(-c3ccccc3Cl)n2-c2ccccc2)cc1	-3%	6%	-13%	-14%	10%
CCC(=O)N1CCc2cc(S(=O)(=O)NCCC(=O)Nc3ccc(CC)cc3)ccc21	0%	?	.	?	.
S=c1[nH]nc(Cc2cccs2)n1-c1ccccc1Cl	3%	16%	6.3µM*	-1%	?
CCc1nc2c(OCc3ccc(F)cc3)cccn2c1N(C)C(=O)c1ccncc1	.	-13%	.	-29%	.
CCOC(=O)c1c(-c2ccccc2Cl)cn2ccccc12	3%	?	-11%	?	-3%[0.365 µM]
Cc1cccc(NC(=S)NNC(=O)c2cc3c(s2)CCC(C)C3)c1C (centres undefined)	2%	-26%	18µM*	-2%	?
CC1(C(=O)Nc2ccc3c(c2)OCCO3)CCN1C(=O)C/C=C/c1ccccc1 (centres undefined)	.	29µM*	.	?	.
CCCC(C(=O)NCCC(C)C)N(Cc1ccccc1)C(=O)c1snc(C(N)=O)c1N (centres undefined)	.	18µM*	43%	?	2%
CC(C)C1=NN(C(=O)c2cccnc2)C(O)(C(F)(F)F)C1 (centres undefined)	8%	?	-49%	?	?
COc1ccc2[nH]c(=O)c(CN(C(C)=O)c3ccc(C)cc3C)cc2c1	.	-4%	14%	-13%	1%
CC(C)(C)S(=O)N1Cc2cc(C(=O)NCc3ccc(Oc4ccccc4)cc3)nc(-c3cccc(-c4cc5ccccc5o4)c3)c2[C@H]1CCO (some centres undefined)	.	?	.	23µM*	.
C[C@@H]1CN([C@H](C)CO)C(=O)c2cc(NC(=O)C3CCCCC3)ccc2O[C@@H]1CN(C)Cc1ccncc1	0%	?	.	-19%	.
Cc1ccccc1-c1nc(-n2ccnc2)c2ccccc2n1	?	?	10µM*	?	9%
CCCCCOc1ccccc1CN1C(=O)C(=O)c2cc(C)ccc21	10%	13µM*	.	5.2µM*	.
CCn1c(=S)[nH]c2ccccc21	3%	-111%	?	-1%	?
CCOC(=O)C(C(=O)NCC1CCCO1)C1CCCCC1 (centres undefined)	-2%	-13%	-16%	-17%	-9%
COc1cccc(NC(=O)c2cc3c(=O)n(C)c4ccccc4c3n2C)c1	8%	?	.	-13%	.
Cc1ccnc(Nc2cccnc2)n1	.	11%	.	21%	.
SMILES	TDP1 inh	TDP1 cell CPT	RORg inh	DT40 TDP1 no CPT	VP16 counter
CC1=C(C(N)=O)C(c2cccc(F)c2)n2nc(SCc3ccccc3)nc2N1 (centres undefined)	-5%	8%	.	6%	.
Cc1ccnc(N2C3CCC2CC(O)(c2ccccc2)C3)n1 (centres undefined)	5%	10%	17%	4%	14%
Cc1ccc2c(c1)N(CCC(=O)NC1CCCCC1)C(=O)CO2	-8%	11%	21%	-16%	?
OC1c2ccccc2N=C2CCCN21 (centres undefined)	13%	.	17%	.	7%
CN1CCN(c2ccc([N+](=O)[O-])cc2NC(=O)c2ccccc2)CC1	2%	-21%	-7%	-12%	-2%
COc1ccc(C)cc1NS(=O)(=O)c1cn(C)c(=O)n(C)c1=O	2%	11%	-4%	-8%	-9%
CC1(C)CC2(CCO1)OC(=O)CC2C(=O)Nc1ccccc1Cl (centres undefined)	0%	?	0%	?	3%
COc1cc2c(NC3CCN(C)CC3)nc(N3CCCN(C)CC3)nc2cc1OCC1CCCNC1 (centres undefined)	.	-16%	.	0%	.
O=C(NCCN1CCOCC1)c1noc2c1CCc1ccccc1-2	3%	-29%	16%	-8%	-7%
Cc1nn(-c2ccccc2)c(N2CCCC2)c1/C=N/Nc1ccc(S(=O)(=O)Nc2ccccc2)cc1[N+](=O)[O-]	3%	5.8µM*	-9%[10 µM]	7.3µM*	-9%
Cc1nonc1NC(=O)CSc1nc2ccccc2o1	3%[0.0935 µM]	-11%	8.9µM*	0%	?
CC(=O)Nc1ccc(C(=O)N2CCN(S(=O)(=O)c3ccc4c(c3)OCCCO4)CC2)cc1	0%	2%	.	-22%	.
O=C(NCc1cccnc1)C1CCN(S(=O)(=O)c2cc(Cl)ccc2Cl)CC1	1%	7.3µM*	37%	?	-14%
c1ccc(CNc2ncnc3c2cnn3Cc2ccccc2)cc1	-1%	13µM*	5%	13µM*	-9%
COc1ccc(C)cc1NC(=O)C1CCCN(S(=O)(=O)c2ccc3[nH]c(=O)ccc3c2)C1 (centres undefined)	8%	?	1%	?	-4%
COc1cccc(Sc2cc(N3CCOCC3)nc(-c3ccccc3)n2)c1	-2%	?	16%	-32%	-4%
